Source: PubChem BioAssay (EPA / NIEHS)
“And” between values parts separate entries of the source, which are not always exact repeats. Equal entries are not always repeated. Where a structure was tested more than once in an assay, its records may differ in their call. The source made the active and inactive calls. The calls were made as follows: active = hit-call score of the fitted dose curve at least 0.9, where 1 is the maximum; inactive = score below 0.9.

What was measured:
[1] = ATG_DR4_LXR_CIS: Attagene CIS-FACTORIAL HepG2 Assay for human Liver X Receptor (LXR), DR4 submotif (AID 2282929); conditions: HepG2 Attagene DR4 cis-reporter, mRNA transcription; AC50: actives raise or lower the signal unless noted; outcome: actives raise or lower the signal unless noted
In short: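 Cells were transfected with multiple reporter transcription units, exposed to chemicals for 24 hours, then lysed for RNA. Reporter mRNA induction was measured by RT-PCR with capillary electrophoresis detection and fitted in both directions relative to DMSO.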

[2] = molecular target: Aryl hydrocarbon receptor (Homo sapiens) (UniProt P35869); assay: ATG_Ahr_CIS: Attagene CIS-FACTORIAL HepG2 Assay for human Aryl Hydrocarbon Receptor (Ahr) (AID 2282930); conditions: HepG2 AhR cis-factorial reporter transcription; actives raise or lower the signal
Aryl hydrocarbon receptor (Homo sapiens), sequence (P35869 whole entry, looked up): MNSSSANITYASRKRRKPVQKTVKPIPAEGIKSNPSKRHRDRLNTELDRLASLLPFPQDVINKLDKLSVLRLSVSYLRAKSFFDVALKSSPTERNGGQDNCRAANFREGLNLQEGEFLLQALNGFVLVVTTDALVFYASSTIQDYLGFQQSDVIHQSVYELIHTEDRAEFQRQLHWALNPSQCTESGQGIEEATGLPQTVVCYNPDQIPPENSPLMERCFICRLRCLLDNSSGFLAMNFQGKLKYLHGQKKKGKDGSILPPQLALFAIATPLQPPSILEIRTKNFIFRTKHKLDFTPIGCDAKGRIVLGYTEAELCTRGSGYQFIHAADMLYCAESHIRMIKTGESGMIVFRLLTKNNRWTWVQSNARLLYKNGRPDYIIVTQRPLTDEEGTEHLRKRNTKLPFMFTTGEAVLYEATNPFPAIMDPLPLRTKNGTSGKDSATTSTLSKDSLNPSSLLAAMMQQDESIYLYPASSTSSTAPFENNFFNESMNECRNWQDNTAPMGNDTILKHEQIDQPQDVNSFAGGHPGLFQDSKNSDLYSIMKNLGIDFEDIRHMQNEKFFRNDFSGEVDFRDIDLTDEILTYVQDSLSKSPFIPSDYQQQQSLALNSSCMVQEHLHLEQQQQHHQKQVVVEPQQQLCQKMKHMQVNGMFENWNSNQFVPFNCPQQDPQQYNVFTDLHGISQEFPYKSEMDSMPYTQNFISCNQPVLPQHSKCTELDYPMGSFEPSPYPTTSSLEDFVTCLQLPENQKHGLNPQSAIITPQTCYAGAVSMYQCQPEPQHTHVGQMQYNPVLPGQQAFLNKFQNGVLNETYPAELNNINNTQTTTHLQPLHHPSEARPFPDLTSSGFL
In short: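 HepG2 cells transiently transfected with cis-element-driven multiplexed reporter units; endogenous AhR activity read as reporter mRNA 24 h after dosing, via RT-PCR, 6-FAM labelling, HpaI digestion and capillary electrophoresis. Bidirectional fit relative to DMSO.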

[3] = ATG_AP_1_CIS: Attagene CIS-FACTORIAL HepG2 Assay for human Activator Protein 1 (AP-1) (AID 2282931); conditions: HepG2 Attagene cis-factorial AP-1 reporter mRNA; actives raise or lower the signal
In short: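 Endogenous transcription-factor activity in human HepG2 liver cells is read through a cis-promoter reporter transcript, sampled 24 h after dosing. Detection uses RT-PCR with capillary electrophoresis; values come from bidirectional fitting relative to DMSO.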

[4] = ATG_AP_2_CIS: Attagene CIS-FACTORIAL HepG2 Assay for human Activator Protein 2 (AP-2) (AID 2282932); conditions: HepG2 AP-2 cis-reporter, Attagene transcription factor profiling; AC50: actives raise or lower the signal unless noted; outcome: actives raise or lower the signal unless noted
In short: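 Read-out: fluorescent reporter mRNA via RT-PCR and capillary electrophoresis, 24 h post-dose in transiently transfected HepG2. Endogenous factors drive cis-promoter reporters; gain or loss of signal fitted bidirectionally against DMSO.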

[5] = ATG_BRE_CIS: Attagene CIS-FACTORIAL HepG2 Assay for human Bone Morphogenetic Protein (BMP) Response Element (BRE) (AID 2282933); conditions: HepG2 BMP response element reporter, Attagene transcription factor profiling; actives raise or lower the signal
In short: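 Fluorescence-labelled reporter cDNA fragments, separated by capillary electrophoresis, gave the signal for this component of a 52-readout multiplex. HepG2 cells were transfected, exposed to chemicals for 24 h, and compared with DMSO using bidirectional fitting.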

[6] = molecular target: Retinoic acid receptor alpha (Homo sapiens) (UniProt P10276); assay: ATG_DR5_RAR_CIS: Attagene CIS-FACTORIAL HepG2 Assay for human Retinoic Acid Receptor Alpha (RARE), DR5 submotif (AID 2282934); conditions: HepG2 Attagene cis-factorial RARE DR5 reporter, mRNA; actives raise or lower the signal;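 as to AC50: reporter responds to endogenous RAR alpha beta and gamma in HepG2 not RARA alone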
Retinoic acid receptor alpha (Homo sapiens), sequence (P10276 whole entry, looked up): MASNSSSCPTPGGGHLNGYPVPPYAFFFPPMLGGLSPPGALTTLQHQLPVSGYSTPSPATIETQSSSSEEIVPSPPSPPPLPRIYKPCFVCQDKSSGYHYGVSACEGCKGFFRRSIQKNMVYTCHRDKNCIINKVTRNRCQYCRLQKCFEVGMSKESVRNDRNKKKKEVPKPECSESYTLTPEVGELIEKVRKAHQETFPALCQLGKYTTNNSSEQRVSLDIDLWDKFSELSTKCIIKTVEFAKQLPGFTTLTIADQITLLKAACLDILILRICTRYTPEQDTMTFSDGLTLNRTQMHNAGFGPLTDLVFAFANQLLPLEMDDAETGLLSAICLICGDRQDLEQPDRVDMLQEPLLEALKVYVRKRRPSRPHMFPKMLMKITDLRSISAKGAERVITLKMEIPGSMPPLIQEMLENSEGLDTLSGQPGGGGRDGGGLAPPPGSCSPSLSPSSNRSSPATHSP
In short: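 HepG2 cells transiently transfected with multiplexed reporter units; DR5 cis-element drives reporter through endogenous transcription factors. After 24 h dosing, reporter mRNA quantified by RT-PCR, fluorescent labeling, HpaI digestion and capillary electrophoresis; bidirectional fitting versus DMSO.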

[7] = molecular target: Transcription factor E2F1 (Homo sapiens) (UniProt Q01094); assay: ATG_E2F_CIS: Attagene CIS-FACTORIAL HepG2 Assay for human E2F Transcription Factor 1 (AID 2282935); conditions: HepG2 Attagene cis-reporter, E2F reporter RNA transcripts; actives raise or lower the signal
Transcription factor E2F1 (Homo sapiens), sequence (Q01094 whole entry, looked up): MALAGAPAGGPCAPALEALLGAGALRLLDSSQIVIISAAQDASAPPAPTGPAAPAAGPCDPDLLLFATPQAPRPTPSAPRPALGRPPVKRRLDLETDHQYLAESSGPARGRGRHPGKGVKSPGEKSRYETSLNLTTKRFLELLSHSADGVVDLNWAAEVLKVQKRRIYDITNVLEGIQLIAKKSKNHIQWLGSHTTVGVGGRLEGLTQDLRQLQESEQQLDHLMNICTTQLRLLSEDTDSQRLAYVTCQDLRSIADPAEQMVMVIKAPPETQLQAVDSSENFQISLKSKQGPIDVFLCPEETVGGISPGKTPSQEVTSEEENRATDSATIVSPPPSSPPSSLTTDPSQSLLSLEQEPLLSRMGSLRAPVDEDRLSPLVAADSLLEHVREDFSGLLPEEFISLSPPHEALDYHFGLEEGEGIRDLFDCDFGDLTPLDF
In short: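 Transient MRTU transfection of HepG2; 24 h compound exposure; RNA → oligo(dT) RT → PCR → FAM label → HpaI cut → CE fluorescence. Gain/loss of signal fit against DMSO.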

[8] = ATG_E_Box_CIS: Attagene CIS-FACTORIAL HepG2 Assay for human Enhancer Box (E-box) (AID 2282936); conditions: HepG2 E-box cis-reporter transcription, actives raise or lower the signal
In short: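 Transiently transfected HepG2, endogenous TF-driven reporters, 24 h dosing. Readout: RT-PCR plus capillary electrophoresis of fluorescent reporter fragments. Gain or loss of signal fitted bidirectionally against DMSO baseline.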

[9] = ATG_M_61_CIS: Attagene CIS-FACTORIAL HepG2 Assay for M61 Transcription Factor (Internal Marker) (AID 2282937); conditions: HepG2 Attagene CIS-FACTORIAL M61 internal marker reporter; actives raise or lower the signal
In short: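 Cells were transfected with reporter units under cis-regulatory promoters, treated with chemicals for 24 h, then lysed for RNA. Reporter transcripts were quantified by RT-PCR and capillary electrophoresis, and activity was fitted bidirectionally against DMSO.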

[10] = ATG_EGR_CIS: Attagene CIS-FACTORIAL HepG2 Assay for human Early Growth Response 1 (EGR1) (AID 2282938); conditions: HepG2 Attagene CIS-FACTORIAL EGR reporter mRNA; actives raise or lower the signal
In short: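 Endogenous TF activity in HepG2 liver cells was gauged through cis-promoter reporter constructs transiently transfected. After 24 h dosing, reporter mRNA was quantified by RT-PCR and capillary electrophoresis, and curves fitted in both directions versus DMSO.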

[11] = ATG_M_19_CIS: Attagene CIS-FACTORIAL HepG2 Assay for M19 Transcription Factor (Internal Marker) (AID 2282939); conditions: HepG2 Attagene CIS-FACTORIAL M19 internal marker reporter; actives raise or lower the signal
In short: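 HepG2, MRTU transient transfection, 24 h dosing. Total RNA → RT-PCR → 6-FAM primer extension → HpaI digest → CE fluorescence. Bidirectional curve fit, DMSO negative control.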

[12] = ATG_ERE_CIS: Attagene CIS-FACTORIAL HepG2 Assay for Estrogen Response Element (ERE) (AID 2282940); conditions: HepG2 ERE cis-reporter, Attagene RNA transcript; actives raise or lower the signal
In short: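 After a 24 h chemical treatment, RNA from reporter-transfected HepG2 cells is reverse-transcribed, PCR-amplified and fluorescently labelled. Fragments separated by capillary electrophoresis give reporter signal; DMSO serves as negative control.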

[13] = ATG_Ets_CIS: Attagene CIS-FACTORIAL HepG2 Assay for human Erythroblast Transformation Specific (ETS) (AID 2282941); conditions: HepG2 ETS cis-reporter transcription; AC50: actives raise or lower the signal unless noted; outcome: actives raise or lower the signal unless noted
In short: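 RT-PCR/capillary electrophoresis fluorescence read-out of reporter mRNA; HepG2 transient multi-reporter transfection; 24 h compound exposure; gain or loss of signal fitted bidirectionally relative to DMSO.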

[14] = molecular target: Hepatocyte nuclear factor 3-beta (Homo sapiens) (UniProt Q9Y261); assay: ATG_FoxA2_CIS: Attagene CIS-FACTORIAL HepG2 Assay for human Forkhead box A2 (FOXA2) (AID 2282942); conditions: HepG2 cis-reporter transcription factor activity, 24 h; actives raise or lower the signal
Hepatocyte nuclear factor 3-beta (Homo sapiens), sequence (Q9Y261 whole entry, looked up): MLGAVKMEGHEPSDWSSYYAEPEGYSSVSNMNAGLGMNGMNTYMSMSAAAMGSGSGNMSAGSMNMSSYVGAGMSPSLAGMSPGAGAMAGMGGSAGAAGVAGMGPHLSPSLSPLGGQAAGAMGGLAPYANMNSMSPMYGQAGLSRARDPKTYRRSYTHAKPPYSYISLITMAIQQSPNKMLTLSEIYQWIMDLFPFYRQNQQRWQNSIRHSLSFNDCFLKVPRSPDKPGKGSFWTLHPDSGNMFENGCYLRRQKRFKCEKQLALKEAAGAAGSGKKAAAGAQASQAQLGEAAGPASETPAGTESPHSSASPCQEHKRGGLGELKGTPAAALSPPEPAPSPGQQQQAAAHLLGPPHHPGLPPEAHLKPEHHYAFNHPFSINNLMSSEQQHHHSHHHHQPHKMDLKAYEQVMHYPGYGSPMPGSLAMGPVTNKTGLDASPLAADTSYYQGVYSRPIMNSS
In short: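 Endogenous transcription factor activity was read in HepG2 cells carrying transiently transfected cis-promoter reporter units. After 24 h dosing, reporter mRNA was quantified by RT-PCR and capillary electrophoresis, and values fitted bidirectionally versus DMSO.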

[15] = ATG_FoxO_CIS: Attagene CIS-FACTORIAL HepG2 Assay for human Forkhead box O (FoxO) (AID 2282943); conditions: HepG2 Attagene cis-reporter, FoxO element, mRNA; actives raise or lower the signal
In short: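 HepG2 cells transiently transfected with cis-element-driven reporter units report endogenous FoxO activity. After 24 h chemical exposure, reporter mRNA quantified by RT-PCR, fluorescent labeling, HpaI digestion and capillary electrophoresis; bidirectional fit versus DMSO.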

[16] = ATG_GATA_CIS: Attagene CIS-FACTORIAL HepG2 Assay for human GATA Binding Protein (AID 2282944); conditions: HepG2 GATA cis-element reporter, Attagene multiplex mRNA; actives raise or lower the signal
In short: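 Cells: HepG2, transiently transfected with cis-regulated reporter transcription units. Exposure: 24 h. Detection: RT-PCR plus capillary electrophoresis of FAM-labeled fragments. Analysis: bidirectional, DMSO as baseline.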

[17] = ATG_GLI_CIS: Attagene CIS-FACTORIAL HepG2 Assay for human Zinc Finger Protein GLI1 (AID 2282945); conditions: HepG2, Attagene cis-factorial reporter mRNA, GLI element; actives raise or lower the signal
In short: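 Transiently transfected HepG2 cells report endogenous transcription factor activity via cis-element-driven reporter units. After 24 h compound exposure, reporter mRNA was measured by RT-PCR with capillary electrophoresis; bidirectional fitting against DMSO baseline.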

[18] = molecular target: Bile acid receptor (Homo sapiens) (UniProt Q96RI1); assay: ATG_IR1_CIS: Attagene CIS-FACTORIAL HepG2 Assay for human Nuclear Receptor Subfamily 1 Group H Member 4 (NR1H4), IR1 submotif (AID 2282946); conditions: IR1 reporter transcription, actives raise or lower the signal
Bile acid receptor (Homo sapiens), sequence (Q96RI1 whole entry, looked up): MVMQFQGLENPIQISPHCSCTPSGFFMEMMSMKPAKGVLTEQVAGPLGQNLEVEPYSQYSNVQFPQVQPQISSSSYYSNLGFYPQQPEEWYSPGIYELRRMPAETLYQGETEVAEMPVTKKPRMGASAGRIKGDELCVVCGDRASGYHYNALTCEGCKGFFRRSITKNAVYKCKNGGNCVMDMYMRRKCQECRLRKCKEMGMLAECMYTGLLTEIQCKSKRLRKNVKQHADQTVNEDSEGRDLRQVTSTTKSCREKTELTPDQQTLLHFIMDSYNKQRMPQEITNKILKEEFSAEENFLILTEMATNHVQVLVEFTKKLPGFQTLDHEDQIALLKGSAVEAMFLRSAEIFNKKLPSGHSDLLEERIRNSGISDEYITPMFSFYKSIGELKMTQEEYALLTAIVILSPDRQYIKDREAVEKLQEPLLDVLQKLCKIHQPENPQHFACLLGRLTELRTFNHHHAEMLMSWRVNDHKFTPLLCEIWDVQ
In short: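 Fluorescence of capillary-separated, HpaI-digested RT-PCR reporter products gave IR1-element mRNA induction in HepG2 cells 24 h after dosing. Endogenous transcription factors drove the cis-regulated reporters; activity was fitted bidirectionally against DMSO.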

[19] = ATG_ISRE_CIS: Attagene CIS-FACTORIAL HepG2 Assay for human Interferon Regulatory Factor 1 (IRF1) binding to an Interferon-Stimulated Response Element (ISRE) (AID 2282948); conditions: HepG2 ISRE cis-reporter (Attagene), mRNA transcription readout; actives raise or lower the signal
In short: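 Read-out: fluorescent RT-PCR products resolved by capillary electrophoresis, reporting endogenous transcription factor activity via ISRE-driven reporter mRNA in transfected HepG2 cells dosed for 24 h; gain or loss fitted relative to DMSO.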

[20] = ATG_GRE_CIS: Attagene CIS-FACTORIAL HepG2 Assay for human Glucocorticoid Response Elements (GRE) (AID 2282947); conditions: HepG2 GRE cis-reporter, Attagene multiplex mRNA; AC50: actives raise or lower the signal unless noted; outcome: actives raise or lower the signal unless noted
In short: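 Read-out: fluorescent reporter-transcript fragments separated by capillary electrophoresis after RT-PCR. Transiently transfected HepG2 cells carrying cis-element-driven reporter units were dosed for 24 h; gain or loss of signal fitted against DMSO control.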

O=C1OC(=O)c2cc(-c3ccc4c(c3)C(=O)OC4=O)ccc21
outcome [1]: inactive | outcome [2]: inactive | outcome [3]: inactive | outcome [4]: inactive | outcome [5]: inactive | outcome [6]: inactive | outcome [7]: inactive | outcome [8]: inactive | outcome [9]: inactive | outcome [10]: inactive | outcome [11]: inactive | outcome [12]: inactive | outcome [13]: inactive | outcome [14]: inactive | outcome [15]: inactive | outcome [16]: inactive | outcome [17]: inactive | outcome [18]: inactive | outcome [19]: inactive

CCCCCCCCCCCC(=O)O
AC50 [1]: 167 µM (active) | outcome [1]: inactive | outcome [2]: inactive | AC50 [3]: 117 µM (active) and 60 µM (active) | outcome [4]: inactive | outcome [5]: inactive | AC50 [6]: 100 µM (active) | outcome [6]: inactive | outcome [7]: inactive | outcome [8]: inactive | outcome [9]: inactive | outcome [10]: inactive | outcome [11]: inactive | outcome [13]: inactive | outcome [14]: inactive | outcome [15]: inactive | outcome [17]: inactive | AC50 [19]: 146 µM (active) | outcome [19]: inactive

Cc1cncc(C)c1
outcome [1]: inactive | outcome [2]: inactive | outcome [3]: inactive | outcome [4]: inactive | outcome [5]: inactive | outcome [6]: inactive | outcome [7]: inactive | outcome [8]: inactive | outcome [9]: inactive | outcome [10]: inactive | outcome [11]: inactive | outcome [12]: inactive | outcome [13]: inactive | outcome [14]: inactive | outcome [15]: inactive | outcome [16]: inactive | outcome [17]: inactive | outcome [18]: inactive | outcome [20]: inactive | outcome [19]: inactive

Cn1sccc1=O
AC50 [1]: 74.2 µM (active) | outcome [2]: inactive | outcome [3]: inactive | outcome [4]: inactive | AC50 [5]: 34.7 µM (active) | AC50 [6]: 168 µM (active) | outcome [7]: inactive | AC50 [8]: 72.4 µM (active) | outcome [9]: inactive | AC50 [10]: 165 µM (active) | outcome [11]: inactive | outcome [12]: inactive | outcome [13]: inactive | outcome [14]: inactive | outcome [15]: inactive | outcome [16]: inactive | AC50 [17]: 148 µM (active) | outcome [18]: inactive | outcome [20]: inactive | AC50 [19]: 163 µM (active)

CCCCCCCCCCCC[N+](C)(C)Cc1ccccc1
AC50 [1]: 11.1 µM (active) | outcome [1]: inactive | outcome [2]: inactive | outcome [3]: inactive | outcome [5]: inactive | outcome [6]: inactive | outcome [7]: inactive | AC50 [8]: 12.4 µM (active) | outcome [8]: inactive | outcome [9]: inactive | AC50 [10]: 17.3 µM (active) | outcome [10]: inactive | AC50 [13]: 11.1 µM (active) | outcome [13]: inactive | outcome [14]: inactive | outcome [15]: inactive | outcome [16]: inactive | AC50 [17]: 16.7 µM (active) | outcome [17]: inactive | outcome [18]: inactive | outcome [20]: inactive | outcome [19]: inactive

C[C@]12CC[C@@H]3c4ccc(O)cc4CC[C@H]3[C@@H]1C[C@@H](O)[C@@H]2O
AC50 [1]: 26.3 µM (active) | outcome [1]: inactive | outcome [2]: inactive | outcome [3]: inactive | outcome [6]: inactive | outcome [7]: inactive | outcome [8]: inactive | outcome [9]: inactive | outcome [10]: inactive | outcome [11]: inactive | outcome [13]: inactive | outcome [14]: inactive | outcome [15]: inactive | outcome [16]: inactive | outcome [17]: inactive | outcome [20]: inactive | outcome [19]: inactive
